From PubChem BioAssay
Vaccinia pol inh: inhibitors of vaccinia virus processive DNA synthesis (E9 polymerase); normalized absorbance, % (no concentration beside the values); in vitro processive DNA synthesis, absorbance read-out; active compounds read low; AID 493162; 46,000 tested, 0.94% active; in the data active = normalized absorbance mostly below about 85%, no sharp cut-off; inactive = mostly above about 86%
* hit, by the source's call; ! = a repeat was not active. This excerpt belongs to a sample that is enriched for hits.

SMILES | Vaccinia pol inh
CCN(CC)CCCn1c(-c2ccccc2)cn2c3ccccc3nc12 | 100
CC1CCc2nc(SC3CC(=O)C4OCC3O4)nc(C(F)(F)F)c2C1 (configuration not stated) | 100
Cc1nnc(C)n1/N=C/c1ccccc1C(F)(F)F | 91
Cn1c(=O)oc2cc(S(=O)(=O)NCCCN3CCN(c4cccc(Cl)c4)CC3)ccc21 | 102
O=C(/C=C/c1ccco1)C1(O)CCCCC1 | 91
Cc1ccc2oc(=O)cc(CN3CCOCC3)c2c1 | 99
CNCC(O)Cn1c2ccccc2c2ccccc21 (configuration not stated) | 78*
CN=C1S/C(=C/c2cccn2-c2ccc(N(C)C)cc2)C(=O)N1C | 100
O=C1O/C(=C\C=C\c2ccccc2)c2ccccc21 | 83
CC(SCc1nc2ccccc2[nH]1)c1ccccc1 (configuration not stated) | 104
O=C(Nc1ccccc1N1CCCC1)c1cccs1 | 97
O=C1CCCN1CCCNc1nc2ccccc2n2nnnc12 | 101
Cc1ccc(C(C#N)CC(=O)c2ccc(Cl)cc2)cc1 (configuration not stated) | 102
CC1(Cc2nc3ccccc3[nH]2)OCCO1 | 104
COc1ccccc1CNCC(O)Cn1c2ccccc2c2ccccc21 (configuration not stated) | 112
O=C(O)c1ccc2c(c1)N(Cc1ccc(Cl)cc1)CCS2 | 72*
Cc1ccc(NC(=S)NCCCN2CCN(c3cc(Cl)ccc3C)CC2)c(Cl)c1 | 98
CCOc1ccc(-c2c(C#N)c(N)nc(SCC#N)c2C#N)cc1 | 101
CC1CCCCN1C(=O)CSc1nnc(-c2ccccc2)o1 (configuration not stated) | 95
CCOC(=O)c1cc(-c2ccccc2)n(-c2ccc(C(=O)O)cc2)c1C | 61*
CCN(CC)CCCC(C)Nc1c2ccc(Cl)cc2nc2ccc(OC)cc12 (configuration not stated) | 15*
O=C1Nc2ccccc2/C1=C/C=C/c1ccco1 | 66*
COc1ccc(OCc2c(C#N)c3ccccc3n2C)cc1 | 99
N#CC1=C(N=Cc2c(O)ccc3ccccc23)CCC1 | 99
O=C(O)CCC(=O)N1CCc2ccccc21 | 98
SMILES | Vaccinia pol inh
COc1ccc2c(c1)c1c3n2CCN=C3N(C)CC1 | 58*
O=C1/C(=C/c2ccc(O)cc2)N=C(c2ccccc2)N1c1nc2cc(Cl)c(F)cc2s1 | 100
CC1CN(C(=O)NC23CC4CC(CC(C4)C2)C3)c2cc(Cl)ccc2O1 (configuration not stated) | 102
CC[n+]1c(/C=C/Nc2ccccc2)sc2ccccc21 | 99
N#Cc1c(-c2ccccc2)cc(-c2ccccc2)nc1N | 100
CSc1ccc(/C=C2\CC/C(=C\c3ccc(SC)cc3)C2=O)cc1 | 106
c1ccc(CCNc2nc3ccccc3s2)cc1 | 101
O=C1NC(=O)C(=Cc2cccc3ccccc23)C(=O)N1 | 88
CC(=O)N1CC(C)Sc2cc(S(=O)(=O)NCc3ccco3)ccc21 (configuration not stated) | 105
CC(=O)Oc1c(Sc2ccccc2)c(C)nn1-c1ccccc1 | 77*
Cc1nn(-c2ccccc2)c2sc(C(=O)NC(C)C)cc12 | 82
C=Cc1c(C)c2cc3[nH]c(cc4nc(cc5nc(cc1[nH]2)C(C)=C5CCC(=O)O)C(CCC(=O)O)=C4C)c(C)c3C=C | 22*
O=S1(=O)CCN(CC2CCCC2)CC1 | 112
Cc1ccc(NC(=O)C2CC(=O)N(CCc3ccc(Cl)cc3)C2)cc1 (configuration not stated) | 108
CN(Cc1ccco1)C(=O)c1ccc2c(c1)N(Cc1cccc(F)c1)C(=O)c1ccccc1S2 | 88
O=C(O)Cn1c2ccc(Cl)cc2c2nc3ccccc3nc21 | 53*
COc1ccc(-c2ccc(OC)cc2C(=O)NN)cc1 | 101
COc1ccc2c(OC)ccc3c2c1C=CC3=O | 56*
CC(C)(CN1CCCCCC1)NS(=O)(=O)c1ccccc1 | 96
OCCNc1ncnc2c1c(-c1ccccc1)cn2-c1ccccc1 | 95
COc1ccc2nc(SCC(=O)Nc3cc(F)ccc3F)[nH]c2c1 | 100
COc1cc2c(cc1OC)C(C)N(C(=O)c1noc3c1COc1ccc(C)cc1-3)CC2 (configuration not stated) | 99
Cc1ccc2c(c1)c1cccc3c1n2CCN3CCC(N)=O | 63*
O=C(NCCOc1ccc(Cl)cc1)c1cccs1 | 98
Oc1ccc(N=Cc2ccccc2)cc1-c1nc2ccccc2s1 | 84*
SMILES | Vaccinia pol inh
CNC(=O)COc1ccc(NC(=O)CCn2nc(-c3ccc(Cl)cc3)c3ccccc3c2=O)cc1 | 100
Cc1ccc(OCCCn2cc(/C=C3/C(=O)NC(=O)N(C4CCCCC4)C3=O)c3ccccc32)cc1 | 100
Cc1ccc(/C=C2/Sc3ccccc3NC2=O)cc1 | 99
CSC(=S)n1cccc1 | 92
N/C(=N\c1nc2ccccc2s1)NC(=O)c1cccc(Cl)c1 | 99
O=C1OC(c2ccco2)=N/C1=C\c1ccco1 | 91
Cc1ccccc1C1CC(=O)c2c(ccc3ccccc23)N1 (configuration not stated) | 99
Cc1ccc(C(=O)Nc2nnc(-c3ccccc3)s2)cc1 | 100
CCOC(=O)c1oc2ccccc2c1CO | 77*
CN1CN=C(SCc2cccc(C#N)c2)NC1 | 76*
COc1ccc2c(C)nc(/N=C(\N)NC(C)=O)nc2c1 | 54*
Nc1nc(-c2ccco2)nn1C(=O)Cc1ccccc1 | 100
